Laboratory results as given in the antibiotic and cytotoxicity screens of Wong et al. (2023).
Among all 39,000 compounds or so, about 3,300 (8.5%) were called active. Shown is part of a subset that was picked to be rich in actives.

The compounds below were run on HepG2 (assay: cytotoxicity call (relative viability < 0.9)). Settings: 10 µM.

| Structure (SMILES) | cytotoxicity call |
| --- | --- |
| COc1ccc(NC(=O)Nc2ccc3c(c2)C(=O)N([C@@H](C)CO)C[C@H](C)[C@@H](CN(C)C(=O)Nc2c(C)noc2C)OCCCC[C@H](C)O3)cc1 | inactive |
| C[C@@H]1CC[C@@]2(OC1)O[C@H]1C[C@H]3[C@H]4C[C@@H](O)[C@H]5C[C@@H](O[C@@H]6O[C@H](CO)[C@H](O[C@@H]7O[C@H](CO)[C@@H](O)[C@H](O[C@@H]8OC[C@@H](O)[C@H](O)[C@H]8O)[C@H]7O[C@@H]7O[C@H](CO)[C@@H](O)[C@H](O)[C@H]7O)[C@H](O)[C@H]6O)CC[C@]5(C)[C@@H]4CC[C@]3(C)[C@H]1[C@@H]2C | active |
| Cc1ccc(S(=O)(=O)Nc2ccc3c(c2)C(=O)N([C@@H](C)CO)C[C@@H](C)[C@@H](CN(C)Cc2ccc4c(c2)OCO4)OCCCC[C@H](C)O3)cc1 | inactive |
| Cc1ccc(CSc2nnc(CCN)o2)cc1 | active |
| NC(Cc1c[nH]c2ccccc12)C(=O)O (centres undefined) | inactive |
| COc1ccc(COC[C@@]23Oc4ccccc4[C@@H](NC(=O)N2C(=O)c2ccccc2)[C@H]3CO[Si](C)(C)C(C)(C)C)cc1 | inactive |
| NCC[C@H]1CC[C@@H](NC(=O)C2CCCC2)[C@@H](CO)O1 | inactive |
| Cc1noc(C)c1S(=O)(=O)Nc1ccc2c(c1)C(=O)N([C@H](C)CO)C[C@@H](C)[C@@H](CN(C)S(=O)(=O)c1ccccc1)O2 | inactive |
| CCCC[C@@H](C)/C=C(C)/C=C(\C)C(=O)NC1=C[C@@](O)(/C=C/C=C/C=C/C(=O)NC2C(=O)CCC2=O)[C@@H]2O[C@@H]2C1=O | active |
| O=C(NCC(F)(F)F)[C@@H]1c2ccccc2C(=O)N(Cc2cc(C(F)(F)F)cc(C(F)(F)F)c2)[C@H]1c1ccc(CO)cc1 | inactive |
| COc1ccc(S(=O)(=O)N(C)C[C@@H]2Oc3c(NC(=O)Nc4cccc5ccccc45)cccc3C(=O)N([C@@H](C)CO)C[C@H]2C)c(OC)c1 | active |
| COc1cc2c(cc1OC)C(=O)OC2 | inactive |
| C[C@@H]1CCCn2nncc2COCCNC1=O | inactive |
| C[C@H](CO)N1C[C@H](C)[C@@H](CN(C)S(=O)(=O)c2ccc(F)cc2)Oc2ccc(NS(=O)(=O)c3ccccc3)cc2CC1=O | inactive |
| CC1(C)OC2CC3C4CC(F)C5=CC(=O)C=CC5(C)C4(F)C(O)CC3(C)C2(C(=O)CO)O1 (centres undefined) | inactive |
| C[C@@H]1CN([C@H](C)CO)C(=O)c2cc(NS(C)(=O)=O)ccc2O[C@@H]1CN(C)Cc1ccc(C(=O)Nc2ccccc2N)cc1 | inactive |
| C[C@@H]1CC[C@]2(C(=O)O[C@@H]3O[C@H](CO)[C@@H](O)[C@H](O)[C@H]3O)CC[C@]3(C)C(=CC[C@H]4[C@@]5(C)C[C@@H](O)[C@H](O)[C@@](C)(CO)[C@@H]5CC[C@]43C)[C@@H]2[C@]1(C)O | inactive |

| Structure (SMILES) | cytotoxicity call |
| --- | --- |
| CCC(=O)N[C@@H]1C=C[C@H](CC(=O)OC)O[C@@H]1CO | inactive |
| CCNC(=O)C[C@H]1C=C[C@@H](NC(=O)C2CC2)[C@@H](CO)O1 | inactive |
| COc1ccc(NC(=O)N(C)C[C@@H]2OCCCC[C@H](C)Oc3ccc(NS(=O)(=O)c4ccccc4)cc3C(=O)N([C@H](C)CO)C[C@H]2C)cc1 | inactive |
| CN1C[C@@H](O)COC[C@H]2O[C@@H](CC(=O)N3CCN(c4ccccc4)CC3)CC[C@@H]21 | inactive |
| Cc1ccc(S(=O)(=O)N(C)C[C@@H]2Oc3cc(Br)ccc3S(=O)(=O)N([C@@H](C)CO)C[C@H]2C)cc1 | inactive |
| C=CCNC1=C2C[C@@H](C)C[C@H](OC)[C@H](O)[C@@H](C)/C=C(\C)[C@H](OC(N)=O)[C@@H](OC)/C=C\C=C(/C)C(=O)NC(=CC1=O)C2=O | active |
| C#CC[C@H](c1nc2cc(Cl)ccc2c(=O)n1Nc1ccccc1)N(CCCN)C(=O)c1cccc(Cl)c1F | active |
| CC(C)N1CC=C[C@@]23O[C@@H]4C=CCOC(=O)[C@@H]4[C@H]2C(=O)N(CCCCCO)[C@@H]3C1=O | inactive |
| CN(C)CC(=O)N[C@H]1CC[C@@H](CC(=O)NCCN2CCCCC2)O[C@@H]1CO | inactive |
| CC(=O)OC1CCC2(C)C(CCC3(C)C2CCC24OC(=O)C5(CCC(C)C(C)C52)CCC34C)C1(C)C (centres undefined) | inactive |
| Cc1noc(C)c1NC(=O)Nc1ccc2c(c1)CC(=O)N([C@H](C)CO)C[C@H](C)[C@H](CN(C)S(=O)(=O)c1cn(C)cn1)O2 | inactive |
| Cc1noc(C)c1NC(=O)Nc1cccc2c1O[C@@H](CN(C)Cc1ccc(Oc3ccccc3)cc1)[C@H](C)CN([C@@H](C)CO)C2=O | inactive |
| C[C@@H]1CN([C@H](C)CO)C(=O)Cc2cc(NC(=O)Nc3cccc4ccccc34)ccc2O[C@@H]1CN(C)Cc1ccc2c(c1)OCO2 | active |
| CC(CCC(=O)O)C1CCC2C3C(O)CC4CC(O)CCC4(C)C3CCC12C (centres undefined) | inactive |
| COc1ccc(S(=O)(=O)N(C)C[C@@H]2Oc3ccc(NC(=O)NC(C)C)cc3CC(=O)N([C@H](C)CO)C[C@@H]2C)cc1 | inactive |
| C[C@@H]1CN([C@H](C)CO)C(=O)c2cc(NS(C)(=O)=O)ccc2O[C@@H]1CN(C)C(=O)Nc1ccc(F)cc1 | inactive |
| COc1ccc(CN(C)C[C@@H]2Oc3c(NS(=O)(=O)c4cn(C)cn4)cccc3C(=O)N([C@@H](C)CO)C[C@H]2C)cc1 | inactive |
